Data from PubChem BioAssay AID504834 (National Center for Advancing Translational Sciences (NCATS), 2011).
Out of some 320,000 compounds screened, about 22,000 (6.9%) were called active. Roughly 27% stayed inconclusive and do not appear here. The sample as a whole holds a higher share of actives than the screen did. Values without a mark were called inactive. Calls follow the shape of the dose curve; as a rule, active = well fitted inhibition curve with a large enough effect; inconclusive = small, poorly fitted or top-dose-only effect, or another doubt; inactive = no such curve, though single readings can be large or run the other way.

Experiment: Primary qHTS for delayed death inhibitors of the malarial parasite plastid, 96 hour incubation
Details: P. falciparum luciferase reporter growth; series mostly up to 28.7 µM; activity change, negative = inhibition: at the top concentration
Summary of the method: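 P. falciparum expressing integrated firefly luciferase grown in erythrocytes (2% hematocrit, 0.05% parasitemia final) with compounds for 96 hours at 37 C, 5% CO2. Growth inhibition read as loss of luminescence after adding luciferase detection reagent.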
% is scaled to controls: 0 for no effect and ±100 for the full control effect; potency is read from the fitted curve at half-maximal effect.

| Structure (SMILES) | Potency | activity change, negative = inhibition |
| --- | --- | --- |
| O=C(NCc1ccco1)c1ccc([N+](=O)[O-])cc1Cl | – | -5.31% |
| COc1cc([N+](=O)[O-])ccc1NC(=O)COC(=O)CCOc1ccc(C)cc1 | – | -0.415% |
| CCOc1ccc(CN(CCCl)CCCl)cc1C(=O)OC | – | 64.7% |
| COc1cccc(OC)c1C(=O)Nc1ccc2c(c1)n(C)c(=O)n2C | – | -1.38% |
| O=C(CN1CCOCC1)N/N=C/c1ccc(-c2ccc(Br)cc2)o1 | – | 10.5% |
| [2H]C(CCOS(N)(=O)=O)c1ccccc1 (stereo unspecified) | – | 57.8% |
| O=S(=O)(c1cccc(-c2nnc3n2CCCCC3)c1)N1CCOCC1 | – | 29.6% |
| CCN(CC)c1ccc(NC(=O)CN2C(=O)NC3(CCc4ccccc43)C2=O)cc1 (stereo unspecified) | – | 29.7% |
| COCCn1c(SCC(=O)Nc2ccccc2F)nc2c(c1=O)SCC2 | 14.7 µM (active) | – |
| COc1ccc(NS(=O)(=O)c2ccc(NC(=O)c3ccc(N(C)S(C)(=O)=O)cc3)cc2)cc1 | – | 16.5% |
| CCn1c(CC(=O)Nc2ccc(C)cc2)nnc1SCC(=O)Nc1nc(C)cs1 | – | 75.3% |
| Cc1nc(Cl)c2oc3ccccc3c2n1 | – | 102% |
| CCOc1ccc(NC(=O)COc2ccc(C(=O)N3CCC(C(N)=O)CC3)cc2OC)cc1 | – | -3.23% |
| CCn1c(SCC(=O)c2ccc3ccccc3c2)nnc1-c1cccs1 | – | -3.66% |
| Cc1nc(NC(=O)c2ccc3c(c2)OCCO3)ccc1Br | – | -5.44% |
| Clc1ccc(C2=CSC3=Nc4cccc5cccc(c45)N23)cc1 | 3.7 µM (active) | – |
| O=C(C1CC1)N1CCN=C1SCc1ccc(Cl)cc1 | – | 7.45% |
| COc1ccc(S(=O)(=O)n2cnc3ccccc32)c(C)c1 | – | 17.7% |
| Cc1cc(=O)[nH]c2nnnn12 | – | 26% |
| NS(=O)(=O)c1ccc(CCNC(=O)CN2C(=O)c3ccccc3S2(=O)=O)cc1 | – | -1.1% |
| CC(C)CC(=O)N1CCN(Cc2cccc(Cl)c2)CC1 | – | -5.91% |
| COC(=O)c1ccc(C)c(NC(=O)C2CC(=O)N(C3CCCC(C)C3C)C2)c1 (stereo unspecified) | – | -0.079% |
| Cc1ccc(CNC(=O)C(=O)c2cn(CC(=O)N3CCOCC3)c3ccccc23)cc1 | – | 41.8% |
| COc1cc(C(C)=O)ccc1OC(=O)CN1C(=O)c2ccccc2C1=O | – | 13.4% |
| COc1ccc(S(=O)(=O)N2CCCCC2)cc1Br | – | -13.7% |
| Cc1cccc(NC(=O)C2CCCN(C(=O)Nc3ccc(F)cc3)C2)c1C (stereo unspecified) | – | 33.5% |

| Structure (SMILES) | Potency | activity change, negative = inhibition |
| --- | --- | --- |
| CCCOC(=O)c1[nH]c2c(c1C)C(=O)CC(c1cc(OC)c(OC)c(OC)c1)C2 (stereo unspecified) | 11.7 µM (active) | – |
| Cc1ccc(NC(=S)NCCc2ccc(Cl)cc2)c(C)c1 | – | -9.71% |
| CC1CN(c2nc(-c3ccccc3)nnc2-c2ccccc2)CC(C)O1 (stereo unspecified) | 0.828 µM (active) | – |
| COc1ccc(C(=O)NC2CC2)cc1OC1CCN(C/C=C/c2ccccc2)CC1 | 11.7 µM (active) | – |
| COCCCC1CCN(C(=O)C2CCC(=O)N(C3CCCCCC3)C2)CC1 (stereo unspecified) | – | 24.7% |
| Cn1nnnc1SCC(=O)Nc1ccccc1C(=O)NC1CC1 | – | 11.2% |
| COc1ccc(S(=O)(=O)N2CCC(C(=O)N3CCc4ccccc4C3)CC2)cc1OC | 8.28 µM (active) | – |
| Clc1ccc(C[n+]2cc(-c3ccccc3)n3c2CCC3)cc1 | 0.586 µM (active) | – |
| CCCOC(=O)c1[nH]c2c(c1C)C(=O)CC(c1cccs1)C2 (stereo unspecified) | 9.28 µM (active) | – |
| COc1ccccc1C1C(C(N)=O)=C(C)Nc2nc(CCCO)nn21 (stereo unspecified) | – | 9.37% |
| O=C(CN1C(=O)COc2ccccc21)NCCN1CCc2ccccc2C1 | – | 9.16% |
| Cc1ccc(-n2c(SCC(=O)N/N=C/C=C/c3ccccc3[N+](=O)[O-])nc3ccccc3c2=O)cc1 | 10.4 µM (active) | – |
| COc1ccc(-c2[nH]ncc2CN(C)Cc2c(C)n[nH]c2C)c(OC)c1 | – | 0.962% |
| CC1CCN(C(=O)Cn2cc(C(=O)c3ccco3)c3ccccc32)CC1 | 10.4 µM (active) | – |
| NC(=O)NC(=O)C(OC(=O)CCNS(=O)(=O)c1ccccc1)c1ccccc1 (stereo unspecified) | – | 78.3% |
| C=CC1C(OC2OC(CO)C(O)C(O)C2O)OC=C(C(=O)OC)C1CC1CC(=O)CC(CC(=O)CCc2ccc(O)cc2)O1 (stereo unspecified) | 5.22 µM (active) | – |
| Cc1cc2c(cc1C)N(Cc1ccccc1)C1=NCCCN12 | 7.38 µM (active) | – |
| CCOC(=O)Cn1c(O)c(N=NC(=O)CNC(=O)Cc2ccccc2)c2ccccc21 | – | 18.9% |
| COc1cc(CCC(=O)N2CCN(c3ccccc3Cl)CC2)cc(OC)c1OC | – | -23.8% |
| COC(=O)c1ccc(COC(=O)c2cnc(Cl)c(Cl)c2)cc1 | – | 40.3% |
| CCOC(=O)C1(Cc2ccccc2C)CCCN(C(=O)CCc2c(C)noc2C)C1 (stereo unspecified) | 11.7 µM (active) | – |
| Cc1ccc(C(O)P(=O)(OC(C)C)c2ccc(N(C)C)cc2)cc1 (stereo unspecified) | – | -0.713% |
| C=C(C)COc1ccc(-c2ncncc2-c2ccc(OC)cc2)c(O)c1 | – | 0% |
| O=C(CCCC(=O)N(CC(=O)NC1CCCC1)Cc1ccccc1Cl)Nc1ccccn1 | – | -35.8% |
| COc1cc(C(=O)NCc2cc3cc(Cl)ccc3n2C)cc(OC)c1OC | – | -1.87% |
| Cc1ccc(S(=O)(=O)NCCCn2ccnc2)cc1C(=O)NC(C)C | – | -11.3% |

| Structure (SMILES) | Potency | activity change, negative = inhibition |
| --- | --- | --- |
| CC(/C=C/C1(O)C(C)CC(=O)CC1(C)C)OC1OC(CO)C(O)C(O)C1O (stereo unspecified) | – | 57.5% |
| O=C1c2ccccc2C(=O)C1c1ccccc1F | – | -0.389% |
| O=C(CS(=O)(=O)c1cn(Cc2cccc(F)c2)c2ccccc12)N1CCCCC1 | – | 94.6% |
| CN(CCC1CCOCC1)C(=O)CC1C(=O)NCCN1Cc1cccc(F)c1 (stereo unspecified) | – | 81.9% |
| O=[N+]([O-])c1ccc(C=Nc2ccc(Cl)cc2Cl)s1 | – | 0% |
| CC1CCN(C(=O)COC(=O)c2cc(=O)[nH]c3ccccc23)CC1 | – | 2.14% |
| COCCn1c(SCc2nc3cc(OC)c(OC)cc3c(=O)[nH]2)nnc1-c1ccncc1 | – | 40.9% |
| CC(NC(=O)COc1cccnc1[N+](=O)[O-])c1ccc(Cl)cc1Cl (stereo unspecified) | – | 8.65% |
| COCCn1c(SCC(=O)Nc2cc(OC)ccc2OC)nc2c(c1=O)SC(C)C2 (stereo unspecified) | – | -29.5% |
| Cc1cc(NC(=O)CSC2=NS(=O)(=O)c3cc(Cl)ccc3N2)no1 | – | 11.7% |
| Cn1c(SCC(=O)N2CCCCC2)nc2c(c1=O)SCC2 | – | -11.4% |
| CCN(Cc1ccccc1)C(=O)CCS(=O)(=O)c1ccc2c(c1)oc(=O)n2C | – | 7.96% |
| O=[N+]([O-])c1ccc(N2CCSCC2)cc1O | – | 23.3% |
| Cc1nn(C(C)(C)C)c(OC(=O)CC(C)C)c1S(=O)(=O)c1ccccc1 | 9.28 µM (active) | – |
| CC(=O)Nc1cccc(-c2cnc3ccccc3n2)c1 | – | -1.47% |
| CCCN(CC(=O)Nc1ccccc1C)C(=O)c1ccc2[nH]c3c(c2c1)CC(C)CC3 (stereo unspecified) | 13.1 µM (active) | – |
| CCCCSc1nc2ccccc2[nH]1 | – | 4.01% |
| COC(=O)c1ccc(COc2cc([N+](=O)[O-])cc3cccnc23)cc1 | – | 105% |
| Cc1ccn2c(=O)nc(SCC(=O)NCc3ccc4c(c3)OCO4)nc2c1 | – | 7.6% |
| COc1cc2c(cc1OC)CN(C(=O)c1ccc(S(=O)(=O)N3CCCCCC3)cc1)CC2 | 0.465 µM (active) | – |
| COC(=O)C1=CO[C@@H](O[C@@H]2O[C@H](CO)[C@@H](O)[C@H](O)[C@H]2O)C2C1C[C@H](O)[C@@H]2C (stereo partly specified) | – | 37.1% |
| CC(C)CN(C(=O)c1ccc2c(c1)OCO2)C1CCS(=O)(=O)C1 (stereo unspecified) | – | 39.1% |
| COc1ccc(NC(=O)CCNS(=O)(=O)c2ccc3c(c2)c(=O)n(C)c(=O)n3C)cc1OC | – | 65% |
| COc1ccc2c(c1)c1nc3n(c(=O)c1n2CC(=O)Nc1ccccc1)CCS3 | – | 6.4% |
| Cc1ccc2c(c1)C1CN(C)CCC1N2C(=S)Nc1ccc(Cl)cc1Cl (stereo unspecified) | – | -2.18% |
| O=C(Nc1nonc1-c1ccc(Cl)cc1)c1ccco1 | – | 5.85% |

| Structure (SMILES) | Potency | activity change, negative = inhibition |
| --- | --- | --- |
| CCc1ccc(S(=O)(=O)NCC(O)COc2ccc(OC)cc2)cc1 (stereo unspecified) | – | 30.5% |
| CC(=O)C(C)n1cnc2scc(-c3ccc(C)cc3)c2c1=O (stereo unspecified) | – | -25.2% |
| O=C(COC(=O)C1CC2CCCC(C1)C2=O)NC(=O)c1ccccc1 (stereo unspecified) | – | 11.2% |
| O=C(CN1C(=O)COc2ccc(Cl)cc21)Nc1ccc(N2CCOCC2)cc1 | – | 5.66% |
| CCCc1ccc(OCC(O)CN2CCN(CCO)CC2)cc1 (stereo unspecified) | 10.4 µM (active) | – |
| CCCCOP(=O)(c1ccc(N(C)C)cc1)C(O)c1cc(OC)ccc1OC (stereo unspecified) | – | -25.3% |
| Cc1ccc(-c2csc(NC(=O)c3cnccn3)n2)cc1C | – | -3.59% |
| COC(=O)c1ccccc1NC(=O)C1CCN(C(=O)N2CCOc3ccccc32)CC1 | – | 16.7% |
| Cc1ccc(CNC(=O)c2c(-c3ccccc3)noc2C)cc1 | – | 1.58% |
| Cc1ccc(Nc2nc(-c3ccc(O)cc3O)cs2)nc1 | – | 20.1% |
| CCCCn1c(N)c(N(CCOC)C(=O)c2cccc(S(=O)(=O)N3CCCCC3)c2)c(=O)[nH]c1=O | – | -0.352% |
| O=C(Nc1ccc2c(c1)OCCO2)C(c1ccc(F)cc1)N1CCCCC1 (stereo unspecified) | 8.28 µM (active) | – |
| O=C(CCNS(=O)(=O)c1ccc(Br)s1)NCc1ccccc1Cl | – | 3.9% |
| CCc1nc2cccnc2n1-c1ccc(C(=O)O)cc1 | – | -9.55% |
| CCCOP(=O)(c1ccc(N(C)C)cc1)C(O)c1cc(OC)c(OC)c(OC)c1 (stereo unspecified) | 10.4 µM (active) | – |
| COc1cc(NC(=O)CCS(=O)(=O)c2ccc3c(c2)oc(=O)n3C)cc(OC)c1 | 1.47 µM (active) | – |
| O=c1[nH]c2ccc(S(=O)(=O)N3CCCC3)cc2[nH]1 | – | 35.6% |
| CCN(C(=O)CSc1ncnc2sccc12)c1c(N)n(Cc2ccccc2)c(=O)[nH]c1=O | – | -7.47% |
| CCn1c(SCC(=O)NC2CCCC2)nnc1-c1ccoc1C | – | 251% |
| O=C(OCC(=O)N1CCN(C(=O)c2ccco2)CC1)c1cccc(O)c1 | – | 6.27% |
| COc1ccc(C(=O)NC2CC2)cc1OC1CCN(Cc2ccc(SC)cc2)CC1 | – | 4.51% |
| CC(C)CNc1ncnc2c1cnn2Cc1ccc(Cl)cc1 | 11.7 µM (active) | – |
| Cc1ccc(C(=O)NCCc2nnc(SCC(=O)Nc3cccc(C(=O)O)c3)n2C)cc1 | – | 4.52% |
